Among the data in PubChem BioAssay (NCI) are growth values, retold here.

Compounds without any hit were thinned out: in the full panel of roughly 83,000, 20% have a hit.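 The test compound was applied at a single concentration to cells in 96-well plates for 48 hours, and percent growth was recorded.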 Unmarked numbers belong to inactive results. The source made the active and inactive calls. Rule for the calls: active = growth percent below 10; inactive = the rest.

Holding throughout (test): NCI-60 one-dose screen, 48 h (100 = growth as untreated, 0 = no growth, -100 = all killed)
For assay [1], the system named is NCI-H226 lung. The note with it: 10 µM.
Assay [2] relates to NCI-H322M lung. As to conditions: 10 µM.
For assay [3], the system named is HOP-62 NSCLC. As to conditions: 10 µM.
The subject of assay [4] is NCI-H460 lung. The note with it: 10 µM.
For assay [5], the system named is NCI-H522 lung. The note with it: 10 µM.
The test system of assay [6] is COLO 205 colon. The note with it: 10 µM.
The subject of assay [7] is DU-145 prostate. The note with it: 10 µM.
Assay [8] concerns K-562 leukemia. As to conditions: 10 µM.
Assay [9] concerns SF-539 CNS. As to conditions: 10 µM.
The subject of assay [10] is M14 melanoma. The note with it: 10 µM.
The test system of assay [11] is HCT-15 colon. The note with it: 10 µM.
The test system of assay [12] is HT29 colon. As to conditions: 10 µM.
The subject of assay [13] is SNB-75 CNS. The note with it: 10 µM.
The subject of assay [14] is SNB-19 CNS. The note with it: 10 µM.
In assay [15] the test system is LOX IMVI melanoma. As to conditions: 10 µM.
Assay [16] concerns MOLT-4 leukemia. As to conditions: 10 µM.
Assay [17] has as its system SR leukemia. As to conditions: 10 µM.
Assay [18] has as its system RPMI-8226 leukemia. As to conditions: 10 µM.
In assay [19] the test system is SK-OV-3 ovarian. As to conditions: 10 µM.
Assay [20] concerns MDA-MB-468 breast. As to conditions: 10 µM unless noted.

Turning to `COc1cc2oc(-c3cccc(C(=O)Nc4ccc(Cl)cc4)c3)cc(=O)c2c(OCCN)c1OC`, the growth in assay [1] was -76.6% (active); in [2] it was -93.7% (active); in [3], -62.7% (active); in assay [4] it was -87.2% (active); in [5], -87.1% (active); in assay [6], -75.8% (active). In addition, the growth was -99% (active) in assay [7]; -43.9% (active) in [8]; -83.2% (active) in assay [9]; -89.7% (active) in assay [10]; -76.6% (active) in assay [11]; -91.2% (active) in [12]. Further, the growth in assay [13] was -73.5% (active); in assay [14], -78.7% (active); in assay [15], -84.3% (active); in assay [16], -59.2% (active); in [17] it was -48.6% (active); in assay [18], -64.2% (active). Moreover, the growth in assay [19] is -84.6% (active); in assay [20], -73.4% (active).

On to `COc1ccc(OC)c(-n2cc(C#N)c(N)c2C(=O)c2ccc(Cl)cc2Cl)c1`, for which the growth is 51.3% in assay [1]; 76.8% in assay [2]; 49.3% in [3]; 32.9% in assay [4]; 7.18% (active) in assay [5]; 32.6% in assay [6]. Moreover, the growth was 65.6% in [7]; 14.1% in assay [8]; 25.6% in [9]; 23.5% in [10]; 21.6% in assay [11]; 4.43% (active) in assay [12]. Moreover, the growth in assay [13] was -7.62% (active); in assay [14] it was 45.5%; in [15] it was 48.2%; in [16], 29.8%; in assay [17] it was 13.7%; in [18] it was 39%. Besides, the growth in assay [19] is 49.7%; in [20], 19.8%.

On to `CCOC(=O)C1=C(N)N(c2ccc(C)cc2)C2=C(C(=O)CC(C)(C)C2)C1c1ccccc1Br` (stereo not given), for which the growth is 84.9% in assay [1]; 99% in assay [2]; 90.8% in assay [3]; 53.5% in assay [4]; 67.5% in [5]; 62.7% in [6]. The growth in assay [7] is 102%; in assay [8] it was 50.6%; in [9] it was 104%; in assay [10], 83%; in assay [11] it was 58.4%; in assay [12] it was 62.5%. Besides, the growth in assay [13] was 87.2%; in [14] it was 86.7%; in assay [15], 88.8%; in assay [16], 29.1%; in assay [17] it was 65.7%; in assay [18] it was 35.5%. The growth in [19] was 91.9%; in assay [20] it was 77%.

In the case of `COc1ccc(Cn2cc(C#N)c(N)c2C(C)=O)c(OC)c1`, the growth was 102% in [1]; 103% in assay [2]; 105% in assay [3]; 108% in assay [4]; 104% in [5]; 125% in assay [6]. In addition, the growth in [7] is 107%; in [8], 103%; in assay [9], 96.2%; in assay [10], 99.8%; in assay [11] it was 102%; in assay [12], 117%. Moreover, the growth in [13] is 111%; in assay [14], 105%; in assay [15], 99.6%; in assay [16] it was 105%; in [17], 106%; in assay [18], 105%. In addition, the growth was 99.8% in assay [19] and 99.5% in assay [20].

Consider `Cn1cc(-c2cc3nc(-c4c[nH]c5ccccc45)cc(N)n3n2)c2cc(Cl)ccc21`, for which the growth in assay [1] was -30.4% (active); in [2] it was -98.8% (active); in assay [3], -86.4% (active); in [4], -58.2% (active); in assay [5] it was -72.1% (active); in assay [6] it was -89.9% (active). Further, the growth in [7] is -92.6% (active); in assay [8] it was 0.698% (active); in [9] it was -92.5% (active); in assay [10] it was -89.3% (active); in [11], -84% (active); in [12], -69.3% (active). Further, the growth in [13] is -65.9% (active); in assay [14] it was -78.2% (active); in assay [15], -91.6% (active); in [16] it was -48.8% (active); in assay [17] it was -8.96% (active); in assay [18], -25.5% (active). The growth in assay [19] is -94.7% (active); in assay [20], -85.9% (active).

Turning to `Cn1cc(-c2nnc(N)nc2-c2c[nH]c3ccc(F)cc23)c2cc(Br)cnc21`, the growth in assay [1] is 89.3%; in assay [2], 79.1%; in assay [3], 56.8%; in assay [4], 39.7%; in assay [5], 23.8%; in assay [6] it was 72.6%. The growth in [7] is 89.4%; in [8], 42.8%; in [9] it was 64.5%; in [10], 77.4%; in [11] it was 59.8%; in assay [12], 71.6%. Further, the growth in [13] was 59.1%; in assay [14] it was 58.3%; in assay [15], 47%; in assay [16], 4.34% (active); in assay [17], 9.16% (active); in assay [18] it was 59.1%. In addition, the values for the growth in assay [19] and in assay [20] were 98.8% and 13.8%, respectively.

Turning to `COc1cc2oc(-c3cccc(C(=O)Nc4ccc(Cl)cc4)c3)cc(=O)c2c(OCCNC(=O)[C@@H](N)CO)c1OC`, the growth in assay [1] was 95.1%; in [2], 55.3%; in assay [3] it was 87.6%; in assay [4] it was 40.2%; in assay [5], -27.9% (active); in assay [6] it was 40.9%. In addition, the growth is 77% in [7]; -53.3% (active) in [8]; 23.9% in assay [9]; -81.8% (active) in assay [10]; 83% in [11]; 37.3% in assay [12]. For the same compound, the growth in assay [13] was 121%; in [14] it was 25%; in [15] it was -79.1% (active); in assay [16], -40.4% (active); in [17], -38.1% (active); in assay [18], -23.4% (active). The growth in [19] was 115%; in [20], -85.6% (active).
